# According to the supplement of paper PMC8975748:
# Structures can show the parent of a compound that is named as a salt.
# Tested on: Saccharomyces cerevisiae BY4741 SeMeCo community
# Experiment: z-score of subpopulation abundance vs DMSO median, subpopulation auxotrophic for HUM; higher = larger share of this subpopulation than in DMSO controls
# Conditions: 10 µM; 24 h; SM minimal medium; subpopulation (auxotrophy): HUM
# Experimental: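 Fluorescent four-plasmid SeMeCo (self-establishing metabolically cooperating S. cerevisiae BY4741 community; plasmids pH-mRuby2, pL-mWasabi, pU-eCFP, pM-TagRFP657) was grown 24 h in minimal SM medium with each Selleck FDA-approved drug at 10 µM in 384-well plates. Cells were fixed and imaged by high-content confocal microscopy. For each auxotrophic subpopulation (and the prototroph), a z-score gives the deviation from the DMSO vehicle-control population median.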
row,SMILES,z-score of subpopulation abundance
1,C[C@H]1COc2c(N3CCN(C)CC3)c(F)cc3c(=O)c(C(=O)O)cn1c23 [Levofloxacin hydrate],0.55
2,CC(C)[N+](C)(CCOC(=O)C1c2ccccc2Oc2ccccc21)C(C)C [Propantheline bromide],-1.29
3,CO/N=C(\C(=O)N[C@@H]1C(=O)N2C(C(=O)O)=C(CSC(=O)c3ccco3)CS[C@H]12)c1csc(N)n1 [Ceftiofur],0.28
4,COCCCN1CCC(NC(=O)c2cc(Cl)c(N)c3c2OCC3)CC1 [Prucalopride],0.36
5,CCCOc1ccc(C(=O)OCCN(CC)CC)cc1N [Proparacaine HCl],-0.66
6,C[C@H](NCc1ccc(OCc2cccc(F)c2)cc1)C(N)=O [Safinamide Mesylate],0.75
7,Cn1c(=O)c2c(ncn2CC(O)CO)n(C)c1=O (stereo not given) [Dyphylline],-1.32
8,N[C@@H]1CONC1=O [D-Cycloserine],0.3
9,CN[C@H](CC(C)C)C(=O)N[C@H]1C(=O)N[C@@H](CC(N)=O)C(=O)N[C@H]2C(=O)N[C@H]3C(=O)N[C@H](C(=O)N[C@H](C(=O)O)c4cc(O)cc(O)c4-c4cc3ccc4O)[C@H](O)c3ccc(c(Cl)c3)Oc3cc2cc(c3O[C@@H]2O[C@H](CO)[C@@H](O)[C@H](O)[C@H]2O[C@H]2C[C@](C)(N)[C@H](O)[C@H](C)O2)Oc2ccc(cc2Cl)[C@H]1O [Vancomycin HCl],0.51
10,CC(C)(C)C(=O)OCOC(=O)[C@@H]1N2C(=O)[C@@H](/N=C/N3CCCCCC3)[C@H]2SC1(C)C [Pivmecillinam hydrochloride],-0.16
11,C[C@@H](NCCCc1cccc(C(F)(F)F)c1)c1cccc2ccccc12 [Cinacalcet HCl],-0.21
12,CCCCCCCCCCCCCCCC[N+](C)(C)C [Cetrimonium Bromide (CTAB)],34.1
13,OCc1ccccc1O[C@@H]1O[C@H](CO)[C@@H](O)[C@H](O)[C@H]1O [Salicin],-0.09
14,O=S1(=O)CCN(CN2CCS(=O)(=O)NC2)CN1 [Taurolidine],-0.52
15,CC(C)C(=O)Oc1ccc(CO)cc1[C@H](CCN(C(C)C)C(C)C)c1ccccc1 [Fesoterodine Fumarate],-0.72
16,O=C1C(CC[S+]([O-])c2ccccc2)C(=O)N(c2ccccc2)N1c1ccccc1 (racemic) [(+/-)-Sulfinpyrazone],0.22
17,O=C1c2cccc3c2[C@H](CCC3)CN1[C@@H]1CN2CCC1CC2 [Palonosetron HCl],-0.03
18,COCC1=C(C(=O)OC(C)OC(=O)OC(C)C)N2C(=O)[C@@H](NC(=O)/C(=N\OC)c3csc(N)n3)[C@H]2SC1 (stereo not given in full) [Cefpodoxime proxetil],0.76
19,CC(C)[C@H](N)C(=O)OCC(CO)OCn1cnc2c(=O)[nH]c(N)nc21 (stereo not given in full) [Valganciclovir HCl],-0.56
20,COc1cccc(CCc2ccccc2OCC(CN(C)C)OC(=O)CCC(=O)O)c1 (stereo not given) [Sarpogrelate hydrochloride],-0.04

row,SMILES,z-score of subpopulation abundance
1,CN1CCN(CC(=O)N2c3ccccc3C(=O)Nc3cccnc32)CC1 [Pirenzepine dihydrochloride],-0.75
2,COc1cnc(NS(=O)(=O)c2ccc(N)cc2)nc1 [Sulfameter],0.14
3,CN(C)c1cc(NC(=O)CNC(C)(C)C)c(O)c2c1CC1CC3C(N(C)C)C(=O)C(C(N)=O)=C(O)C3(O)C(=O)C1=C2O (stereo not given) [Tigecycline],-0.19
4,O=c1ccc2ccc(OCCCCN3CCN(c4cccc5sccc45)CC3)cc2[nH]1 [Brexpiprazole],0.25
5,CN(Cc1cnc2nc(N)nc(N)c2n1)c1ccc(C(=O)N[C@@H](CCC(=O)O)C(=O)O)cc1 [Methotrexate],0
6,CCN(CC)CCNC(=O)c1cc(Cl)c(N)cc1OC [Metoclopramide HCl],-1.06
7,CN(C)CCc1c[nH]c2ccc(Cn3cncn3)cc12 [Rizatriptan Benzoate],-0.59
8,CN1C(C(=O)Nc2ccccn2)=C(O)c2sc(Cl)cc2S1(=O)=O [Lornoxicam],-0.27
9,CN(CCOc1ccc(NS(C)(=O)=O)cc1)CCc1ccc(NS(C)(=O)=O)cc1 [Dofetilide],0.21
10,Cc1onc(-c2ccccc2)c1C(=O)N[C@@H]1C(=O)N2[C@@H]1SC(C)(C)[C@@H]2C(=O)O [Oxacillin sodium monohydrate],0.65
11,NC(=O)c1cn(Cc2c(F)cccc2F)nn1 [Rufinamide],0.45
12,Cc1c(-c2ccc(O)cc2)n(Cc2ccc(OCCN3CCCCCC3)cc2)c2ccc(O)cc12 [Bazedoxifene Acetate],-0.26
13,CONC(=O)Nc1ccc(-c2sc3c(c2CN(C)C)c(=O)n(-c2ccc(OC)nn2)c(=O)n3Cc2c(F)cccc2F)cc1 [Relugolix],-0.45
14,CS(=O)(=O)c1ccc([C@@H](O)[C@@H](CF)NC(=O)C(Cl)Cl)cc1 [Florfenicol],-0.98
15,N[C@H]1CONC1=O [L-Cycloserine],1.54
16,CO/N=C(\C(=O)N[C@@H]1C(=O)N2C(C(=O)O)=C(CSC(=O)c3ccco3)CS[C@H]12)c1csc(N)n1 [Ceftiofur HCl],2.38
17,CC(C)(C)C(=O)C(Oc1ccc(Cl)cc1)n1ccnc1 (stereo not given) [Climbazole],9.71
18,COc1ccnc(C[S+]([O-])c2nc3cc(OC(F)F)ccc3[nH]2)c1OC (stereo not given) [Pantoprazole sodium],0.3
19,Oc1cccc(O)c1 [Resorcinol],-0.96
20,Cc1ncc([N+](=O)[O-])n1C [Dimetridazole],0.28
